From PubChem BioAssay (EPA / NIEHS) come the findings set out here.

Records with an inconclusive call do not appear. Calls of active or inactive are those of the source. The calls were made as follows: active = hit-call score of the fitted dose curve at least 0.9, where 1 is the maximum; inconclusive = response in the unintended direction; inactive = score below 0.9.

human Retinoid X Receptor beta (RXRb), RXRB (gene 6257), sequence (P28702 whole entry, looked up, the tested form may be a part): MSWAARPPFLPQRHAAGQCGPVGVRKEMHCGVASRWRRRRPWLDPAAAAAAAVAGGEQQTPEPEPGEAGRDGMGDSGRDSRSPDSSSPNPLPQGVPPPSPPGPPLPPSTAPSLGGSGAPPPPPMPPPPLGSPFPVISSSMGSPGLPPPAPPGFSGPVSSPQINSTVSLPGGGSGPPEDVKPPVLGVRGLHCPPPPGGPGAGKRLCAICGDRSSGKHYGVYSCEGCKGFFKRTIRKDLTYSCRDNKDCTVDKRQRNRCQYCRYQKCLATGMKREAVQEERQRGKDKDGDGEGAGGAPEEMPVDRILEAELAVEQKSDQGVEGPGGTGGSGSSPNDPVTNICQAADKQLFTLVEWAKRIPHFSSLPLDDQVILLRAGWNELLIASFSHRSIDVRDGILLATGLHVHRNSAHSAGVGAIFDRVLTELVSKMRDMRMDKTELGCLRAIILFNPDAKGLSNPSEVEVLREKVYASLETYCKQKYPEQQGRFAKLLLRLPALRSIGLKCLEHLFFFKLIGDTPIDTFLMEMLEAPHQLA
human RAR-related Orphan Receptor gamma (RORg), RORC (gene 6097), sequence (P51449 whole entry, looked up, the tested form may be a part): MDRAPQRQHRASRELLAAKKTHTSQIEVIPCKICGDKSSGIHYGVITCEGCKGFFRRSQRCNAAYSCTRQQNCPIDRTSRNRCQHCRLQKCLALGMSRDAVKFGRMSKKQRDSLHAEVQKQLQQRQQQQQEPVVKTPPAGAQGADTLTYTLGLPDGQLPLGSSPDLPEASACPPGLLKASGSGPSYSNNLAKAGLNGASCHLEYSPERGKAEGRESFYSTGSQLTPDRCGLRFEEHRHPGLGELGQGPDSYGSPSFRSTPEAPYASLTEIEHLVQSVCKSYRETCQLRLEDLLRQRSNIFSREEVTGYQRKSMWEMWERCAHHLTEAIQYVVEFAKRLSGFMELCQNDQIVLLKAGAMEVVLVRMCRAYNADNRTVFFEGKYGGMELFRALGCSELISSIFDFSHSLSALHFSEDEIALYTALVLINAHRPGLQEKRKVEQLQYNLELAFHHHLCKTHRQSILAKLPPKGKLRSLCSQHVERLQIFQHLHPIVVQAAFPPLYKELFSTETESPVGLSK

For one assay, the target named is human RAR-related Orphan Receptor beta (RORb), RORB (gene 6096) (UniProt Q92753). Nature of the assay: ATG_RORb_TRANS: Attagene TRANS-FACTORIAL HepG2 Assay for human RAR-related Orphan Receptor beta (RORb) (AID 2283010). In short, it runs like this: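 Multiplexed transcription-factor reporter assay: HepG2 cells transiently carrying NR-Gal4/GAL4-UAS constructs, 24 h treatment, mRNA quantified by RT-PCR plus capillary electrophoresis fluorescence; activity scored as induction over DMSO.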
human RAR-related Orphan Receptor beta (RORb), RORB (gene 6096), sequence (Q92753 whole entry, looked up, the tested form may be a part): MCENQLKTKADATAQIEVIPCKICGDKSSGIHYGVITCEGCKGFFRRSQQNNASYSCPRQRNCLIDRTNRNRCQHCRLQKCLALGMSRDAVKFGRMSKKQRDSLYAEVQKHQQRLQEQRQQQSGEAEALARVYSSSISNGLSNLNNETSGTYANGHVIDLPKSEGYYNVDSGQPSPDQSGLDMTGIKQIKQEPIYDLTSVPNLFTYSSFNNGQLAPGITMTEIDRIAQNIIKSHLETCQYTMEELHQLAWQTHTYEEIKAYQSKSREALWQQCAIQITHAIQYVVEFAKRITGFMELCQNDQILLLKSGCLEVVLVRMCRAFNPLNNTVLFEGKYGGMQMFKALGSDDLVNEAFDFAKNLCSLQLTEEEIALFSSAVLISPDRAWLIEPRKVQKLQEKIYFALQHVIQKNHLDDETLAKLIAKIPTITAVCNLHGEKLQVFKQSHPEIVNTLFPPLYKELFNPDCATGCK
Take `Oc1ccc(Nc2ccccc2)cc1`: the call was inactive.

Take `NC(=O)C(F)(F)C(F)(F)C(F)(F)C(F)(F)F`: the result was inactive.

As for `FC(F)(F)C(F)(F)C(F)(F)C(F)(F)CCI`, the outcome was inactive.

On to `C=CC(=O)OCC(F)(F)C(F)(F)C(F)(F)C(F)(F)C(F)(F)C(F)(F)C(F)(F)F`, for which the result was inactive.

As to `Nc1ccc([N+](=O)[O-])cc1O`, the result was inactive.

For the compound `FC(F)(F)C(F)(F)C(F)(F)C(F)(F)C(F)(F)C(F)(F)C(F)(F)C(F)(F)F`, the result was inactive.

`O=C(C=Cc1ccccc1)OCC=Cc1ccccc1`: the call was inactive.

Consider `O=C(O)C(F)(OC(F)(F)C(F)(OC(F)(F)C(F)(F)C(F)(F)F)C(F)(F)F)C(F)(F)F` (centres undefined), for which the outcome was inactive.

For the compound `Cc1ccc(S(=O)(=O)OCC(F)(F)C(F)(F)C(F)(F)C(F)(F)C(F)(F)C(F)F)cc1`, the compound was classed as inactive.

Take `CCCCNc1ccccc1`: the call was inactive.

As to `C(=C(c1ccccc1)c1ccccc1)c1ccccc1`, the outcome was inactive.

Consider `CCCCCC=O`, for which the result was inactive.

In the case of `C=CC(F)(F)C(F)(F)C(F)(F)C(F)(F)C(F)(F)C(F)(F)C(F)(F)C(F)(F)F`, the result was inactive.

Regarding `CCc1c(Br)c(Br)c(Br)c(Br)c1Br`, the outcome was inactive.

Take `OCC(F)(F)C(F)(F)C(F)(F)F`: the call was inactive.

As to `CNC(=S)NC`, the call was inactive.

With `CCC(=O)OCCc1ccccc1`, the result was inactive.

For the compound `CCCCC(CC)COP(=O)(O)OCC(CC)CCCC` (centres undefined), the outcome was inactive.

As for `Cc1cc(C)cc(O)c1`, the result was inactive.

As for `O=S(=O)(O)c1ccc2ccccc2c1`, the compound was called inactive.

In the case of `O=C(O)C(F)(F)C(F)(F)F`, the compound was classed as inactive.

On to `C=C(C)C(=O)OCC(F)(F)C(F)(F)C(F)(F)C(F)(F)C(F)(F)C(F)(F)C(F)(F)F`, for which the compound was classed as inactive.

The next assay has as its target human RAR-related Orphan Receptor gamma (RORg), RORC (gene 6097) (UniProt P51449). Nature of the assay: ATG_RORg_TRANS: Attagene TRANS-FACTORIAL HepG2 Assay for human RAR-related Orphan Receptor gamma (RORg) (AID 2283011). Summed up: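 First, HepG2 liver cells were transfected with GAL4-UAS-driven reporter constructs and the RORg-Gal4 fusion. Next, they were treated with chemical for 24 h. Finally, reporter mRNA was quantified by RT-PCR and capillary electrophoresis, with upward activity fitted against DMSO.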
For `CC/C=C\CCOC(C)=O`, the compound was called inactive.

In the case of `CC(Cc1ccc(O)c(O)c1)C(C)Cc1ccc(O)c(O)c1` (centres undefined), the outcome was inactive.

As to `CCCCCCCCC(F)(F)C(F)(F)C(F)(F)C(F)(F)C(F)(F)C(F)(F)F`, the call was inactive.

For `CCCCCCS`, the compound was called inactive.

Consider `CCO[Si](CCC(F)(F)C(F)(F)C(F)(F)C(F)(F)C(F)(F)C(F)(F)F)(OCC)OCC`, for which the result was inactive.

As for `CCc1ccc(C(c2ccc(CC)cc2)C(Cl)Cl)cc1`, the compound was classed as inactive.

With `O=C(O)C=C(C(F)(F)F)C(F)(F)F`, the compound was called inactive.

Consider `OC[C@@H](O)[C@@H](O)[C@H](O)[C@@H](O)CO`, for which the result was inactive.

Regarding `CCN(CC)c1ccc2c(C)cc(=O)oc2c1`, the result was inactive.

On to `Nc1ccc(Oc2cccc(Oc3ccc(N)cc3)c2)cc1`, for which the compound was called inactive.

Consider `O=C(OCCOCCOCCOC(=O)c1ccccc1)c1ccccc1`, for which the call was inactive.

On to `C=CC/C=C/C/C=C/C/C=C/C`, for which the outcome was inactive.

The target in the next assay is Retinoic acid receptor RXR-alpha (Homo sapiens) (UniProt P19793). Nature of the assay: ATG_RXRa_TRANS: Attagene TRANS-FACTORIAL HepG2 Assay for human Retinoid X Receptor alpha (RXRa) (AID 2283012). Summed up: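 Chimeric NR-GAL4 trans-activation in HepG2, 24 h treatment; reporter transcripts quantified by fluorescence on capillary electrophoresis, analysed for upward change from DMSO.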
Retinoic acid receptor RXR-alpha (Homo sapiens), sequence (P19793 whole entry, looked up, the tested form may be a part): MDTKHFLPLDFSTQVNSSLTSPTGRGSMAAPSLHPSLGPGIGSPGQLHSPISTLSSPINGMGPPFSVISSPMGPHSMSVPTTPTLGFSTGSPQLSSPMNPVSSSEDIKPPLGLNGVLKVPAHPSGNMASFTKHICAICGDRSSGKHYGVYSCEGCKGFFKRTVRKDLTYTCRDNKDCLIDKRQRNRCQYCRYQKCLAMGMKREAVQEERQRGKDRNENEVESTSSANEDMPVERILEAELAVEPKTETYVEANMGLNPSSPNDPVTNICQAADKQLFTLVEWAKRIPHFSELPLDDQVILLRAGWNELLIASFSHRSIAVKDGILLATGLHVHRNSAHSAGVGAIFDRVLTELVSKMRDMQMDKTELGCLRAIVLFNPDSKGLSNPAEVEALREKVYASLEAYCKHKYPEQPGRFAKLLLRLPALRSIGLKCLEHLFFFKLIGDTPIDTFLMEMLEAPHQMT
Regarding `Oc1ccc(Nc2ccccc2)cc1`, the call was inactive.

Take `CC(Cc1ccc(O)c(O)c1)C(C)Cc1ccc(O)c(O)c1` (centres undefined): the compound was classed as inactive.

`FC(F)(F)C(F)(F)C(F)(F)C(F)(F)CCI`: the outcome was inactive.

`CCCCCCCCC(F)(F)C(F)(F)C(F)(F)C(F)(F)C(F)(F)C(F)(F)F`: the compound was classed as inactive.

`Nc1ccc([N+](=O)[O-])cc1O`: the call was inactive.

For the compound `FC(F)(F)C(F)(F)C(F)(F)C(F)(F)C(F)(F)C(F)(F)C(F)(F)C(F)(F)F`, the call was inactive.

In the case of `O=C(C=Cc1ccccc1)OCC=Cc1ccccc1`, the call was inactive.

As to `CCCCCCS`, the call was inactive.

Take `O=C(O)C(F)(OC(F)(F)C(F)(OC(F)(F)C(F)(F)C(F)(F)F)C(F)(F)F)C(F)(F)F` (centres undefined): the call was inactive.

For the compound `Cc1ccc(S(=O)(=O)OCC(F)(F)C(F)(F)C(F)(F)C(F)(F)C(F)(F)C(F)F)cc1`, the result was inactive.

As to `CCO[Si](CCC(F)(F)C(F)(F)C(F)(F)C(F)(F)C(F)(F)C(F)(F)F)(OCC)OCC`, the call was inactive.

As for `C(=C(c1ccccc1)c1ccccc1)c1ccccc1`, the outcome was inactive.

`CCc1ccc(C(c2ccc(CC)cc2)C(Cl)Cl)cc1`: the call was inactive.

As to `O=C(O)C=C(C(F)(F)F)C(F)(F)F`, the outcome was inactive.

`CCCCCC=O`: the result was inactive.

On to `OC[C@@H](O)[C@@H](O)[C@H](O)[C@@H](O)CO`, for which the compound was classed as inactive.

For `CCN(CC)c1ccc2c(C)cc(=O)oc2c1`, the call was inactive.

With `C=CC(F)(F)C(F)(F)C(F)(F)C(F)(F)C(F)(F)C(F)(F)C(F)(F)C(F)(F)F`, the outcome was inactive.

`CCc1c(Br)c(Br)c(Br)c(Br)c1Br`: the compound was called inactive.

Consider `OCC(F)(F)C(F)(F)C(F)(F)F`, for which the compound was called inactive.

As for `CCC(=O)OCCc1ccccc1`, the result was inactive.

Regarding `Cc1cc(C)cc(O)c1`, the compound was classed as inactive.

Turning to `O=S(=O)(O)c1ccc2ccccc2c1`, the call was inactive.

For the compound `O=C(O)C(F)(F)C(F)(F)F`, the outcome was inactive.

`C=CC/C=C/C/C=C/C/C=C/C`: the outcome was inactive.

The next assay addresses human Retinoid X Receptor beta (RXRb), RXRB (gene 6257) (UniProt P28702). Nature of the assay: ATG_RXRb_TRANS: Attagene TRANS-FACTORIAL HepG2 Assay for human Retinoid X Receptor beta (RXRb) (AID 2283013). In short, it runs like this: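 After a 24 h incubation with test chemical, transfected HepG2 cells carrying NR-Gal4 fusions and GAL4-UAS reporter transcription units yield RNA whose reporter cDNA is FAM-labelled, HpaI-cut and sized by capillary electrophoresis; increases over DMSO are scored.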
As to `FC(F)(F)C(F)(F)C(F)(F)C(F)(F)CCI`, the AC50 was 123 µM (active).

For the compound `CCCCCCCCC(F)(F)C(F)(F)C(F)(F)C(F)(F)C(F)(F)C(F)(F)F`, the AC50 is 21.2 µM (active).

Regarding `C=CC(=O)OCC(F)(F)C(F)(F)C(F)(F)C(F)(F)C(F)(F)C(F)(F)C(F)(F)F`, the call was inactive.

Turning to `Nc1ccc([N+](=O)[O-])cc1O`, the compound was called inactive.

As to `Cc1ccc(S(=O)(=O)OCC(F)(F)C(F)(F)C(F)(F)C(F)(F)C(F)(F)C(F)F)cc1`, the half-maximal activity concentration (AC50) was 7.9 µM (active).

As for `CCCCNc1ccccc1`, the compound was classed as inactive.

`CCO[Si](CCC(F)(F)C(F)(F)C(F)(F)C(F)(F)C(F)(F)C(F)(F)F)(OCC)OCC`: the outcome was inactive.

In the case of `CCN(CC)c1ccc2c(C)cc(=O)oc2c1`, the AC50 is 26.5 µM (active).

For the compound `CCc1c(Br)c(Br)c(Br)c(Br)c1Br`, the AC50 was 5.94 µM (active).

Consider `C=CC/C=C/C/C=C/C/C=C/C`, for which the AC50 is 100 µM (active).
